# Reference: PubChem BioAssay (Tox21)
# Inconclusive results are not listed. A number with no mark means an inactive call. Unless noted, calls come from the whole dose curve.
# Assay: qHTS assay to identify small molecule agonists of the hypoxia (HIF-1) signaling pathway - cell viability counter screen (AID 1224844); note: nearly all actives have a fitted effect of over 50% in size
# Settings: HRE-bla ME-180 viability, CellTiter-Glo luminescence, 17 h; series mostly up to 76.8 µM; activity change, negative = cytotoxicity: at the top concentration
# Outline: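 CellTiter-Glo luminescence read-out, 30 min RT, taken in the same wells as the beta-lactamase HRE reporter assay; HRE-bla ME-180 cells, 0.5% dialyzed FBS, 17 hr compound treatment at 37C, 5% CO2.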
# % is set by controls: 0 for no effect and ±100 for the full control effect.
row,SMILES,"activity change, negative = cytotoxicity"
1,Nc1ccc(Oc2ccc(N)c(N)c2)cc1,-0.455%
2,Cc1nc(N)nc(N)c1-c1ccc(Cl)c(Cl)c1,7.59% [at 35.3 µM]
3,CCCNC(C)C(=O)Nc1c(C)csc1C(=O)OC (stereo not given),-6.92% [at 35.3 µM]
4,Cc1c[nH]c(=S)[nH]c1=O,-5.93%
5,CCCN(CCC)C(=O)C(CCC(=O)O)NC(=O)c1ccccc1 (stereo not given),-1.62% [at 35.3 µM]
6,CC1(C)S[C@@H]2[C@H](NC(=O)C(C(=O)O)c3ccccc3)C(=O)N2[C@H]1C(=O)O (stereo not given in full),-0.487% [at 35.3 µM]
7,CO[C@@]1(NC(=O)CSCC#N)C(=O)N2C(C(=O)O)=C(CSc3nnnn3C)CS[C@@H]21,-2.9% [at 35.3 µM]
8,CC(CNC1CCCCC1)OC(=O)c1ccccc1 (stereo not given),3.92% [at 35.3 µM]
9,Cc1onc(-c2ccccc2)c1C(=O)Cl,-0.909% [at 35.3 µM]
10,CN1CCN(C2=Nc3ccccc3Oc3ccc(Cl)cc32)CC1,-1.48% [at 35.3 µM]
11,O=C1N(c2ccccc2)c2ccccc2C1(Cc1ccncc1)Cc1ccncc1,-0.631% [at 35.3 µM]
12,Cc1nnc(SCC2=C(C(=O)O)N3C(=O)[C@@H](NC(=O)Cn4cnnn4)[C@H]3SC2)s1,-0.903% [at 35.3 µM]

# Assay: qHTS assay to identify small molecule agonists of H2AX (AID 1224845; active = well fitted activation curve with a large enough effect in the signal ratio in the repeat runs, not every such curve was filed as active; the % refers to the signal ratio)
# Settings: CHO-K1 phospho-H2AX Ser139 HTRF, 3 h; series mostly up to 154 µM; activation (H2AX phosphorylation): at the top concentration
# Outline: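 Phospho-H2AX Ser139 measured by HTRF (ex 320 nm; em 665 and 620 nm) after 24 hr antibody incubation. Compounds, 15 concentrations, 0.76% DMSO, were applied to CHO-K1 cells for 3hr at 37C before lysis.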
row,SMILES,activation (H2AX phosphorylation)
1,OCCN(CCO)c1ccccc1,-0.603%
2,O=C1CCCCC1C1CCCCC1 (stereo not given),3.53%
3,CCCCc1ccc2nc(NC(=O)OC)[nH]c2c1,-0.115% [at 70.9 µM]
4,O=C(CC(=O)C(F)(F)F)c1ccccc1,9.94%
5,C[C@]12CCC(=O)C=C1CC[C@@H]1[C@@H]2CC[C@@]2(C)[C@H]1CC[C@]2(O)C(=O)CO,-6.15% [at 70.9 µM]
6,Cc1cc2nc(N)sc2cc1C,3.34%
7,O=C(O)CN(CCN(CC(=O)O)CC(=O)O)CCN(CC(=O)O)CC(=O)O,1.06% [at 31.6 µM]
8,CN(C)CCOc1ccccc1Cc1ccccc1,-4.08% [at 70.9 µM]
9,CC(C)NC[C@@H](O)COc1cccc2ccccc12,-4.51% [at 70.9 µM]
10,C=Cc1ccccc1,-2.08%
11,CCOc1ccc(NS(=O)(=O)c2ccc(N)cc2)nn1,-0.272% [at 70.9 µM]
12,NC(Cc1ccc(F)cc1)C(=O)O (stereo not given),-2.92% [at 14 µM]
13,CC(=O)N(CC(O)CN(C(C)=O)c1c(I)c(C(=O)NCC(O)CO)c(I)c(C(=O)NCC(O)CO)c1I)c1c(I)c(C(=O)NCC(O)CO)c(I)c(C(=O)NCC(O)CO)c1I (stereo not given),-2.98% [at 70.9 µM]
14,CC(C)NCC(O)COc1ccc(CCOCC2CC2)cc1 (stereo not given),-0.256% [at 70.9 µM]
15,CC1=C(CC(=O)O)c2cc(F)ccc2/C1=C\c1ccc(S(C)(=O)=O)cc1,3.07% [at 70.9 µM]
16,CC(C)C1=CC2=CC[C@@H]3[C@](C)(CCC[C@@]3(C)C(=O)O)[C@H]2CC1,1.17%
17,CCOC(=O)C(Br)c1ccccc1 (stereo not given),-1.34%
18,CCCNC(C)C(=O)Nc1c(C)csc1C(=O)OC (stereo not given),-3.58% [at 70.9 µM]
19,Cc1c[nH]c(=S)[nH]c1=O,-0.976%
20,CCCN(CCC)C(=O)C(CCC(=O)O)NC(=O)c1ccccc1 (stereo not given),-2.14% [at 70.9 µM]
21,CC1(C)S[C@@H]2[C@H](NC(=O)C(C(=O)O)c3ccccc3)C(=O)N2[C@H]1C(=O)O (stereo not given in full),0.0534% [at 70.9 µM]
22,CO[C@@]1(NC(=O)CSCC#N)C(=O)N2C(C(=O)O)=C(CSc3nnnn3C)CS[C@@H]21,1.02% [at 70.9 µM]
23,CC(CNC1CCCCC1)OC(=O)c1ccccc1 (stereo not given),0.138% [at 70.9 µM]
24,Cc1onc(-c2ccccc2)c1C(=O)Cl,0.0935% [at 70.9 µM]
25,CN1CCN(C2=Nc3ccccc3Oc3ccc(Cl)cc32)CC1,3.63% [at 70.9 µM]
26,O=C1N(c2ccccc2)c2ccccc2C1(Cc1ccncc1)Cc1ccncc1,-1.25% [at 70.9 µM]
27,Cc1nnc(SCC2=C(C(=O)O)N3C(=O)[C@@H](NC(=O)Cn4cnnn4)[C@H]3SC2)s1,1.07% [at 70.9 µM]

# Assay: qHTS assay to identify small molecule agonists of the hypoxia (HIF-1) signaling pathway (AID 1224846; active = well fitted activation curve with a large enough effect in the signal ratio in the repeat runs, not every such curve was filed as active; the % refers to the signal ratio)
# Settings: HRE-bla ME-180 cells, beta-lactamase ratio, 17 h; series mostly up to 76.8 µM; activation: at the top concentration
# Outline: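 Beta-lactamase FRET read-out (CCF4-AM substrate) from ME-180 cells carrying an HRE-driven bla reporter, after 17 hrs compound exposure at 37C/5% CO2. Cells were seeded at 2,000 per well in 0.5% dialyzed FBS medium and preincubated 5 hrs.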
row,SMILES,activation
1,OCCN(CCO)c1ccccc1,-1.52%
2,O=C1CCCCC1C1CCCCC1 (stereo not given),-2.1%
3,CCCCc1ccc2nc(NC(=O)OC)[nH]c2c1,1.6% [at 35.5 µM]
4,C=CCCC=C,1.27%
5,Cc1cc2nc(N)sc2cc1C,0.896%
6,Cc1ccc(C=O)s1,-0.206%
7,OCc1c2ccccc2cc2ccccc12,0.737%
8,C=Cc1ccccc1,-0.328%
9,CCOc1ccc(NS(=O)(=O)c2ccc(N)cc2)nn1,-0.429% [at 35.5 µM]
10,O=Cc1ccc(O)c(O)c1O,0.229% [at 35.5 µM]
11,O=C1CCN(c2ccccc2)N1,-0.866%
12,CCOC(=O)C(Br)c1ccccc1 (stereo not given),0.174%
13,O=c1oc2c(O)c(O)cc3c(=O)oc4c(O)c(O)cc1c4c23,-0.716% [at 15.8 µM]
14,Nc1ccc(Oc2ccc(N)c(N)c2)cc1,0.0453%
15,Cc1nc(N)nc(N)c1-c1ccc(Cl)c(Cl)c1,2.54% [at 35.5 µM]
16,Cc1c[nH]c(=S)[nH]c1=O,-1.18%

# Assay: qHTS assay to identify small molecule agonists of H2AX - cell viability counter screen (AID 1224847); note: top concentration of the series differs between compounds; nearly all actives have a fitted effect of over 30% in size
# Settings: CHO-K1 viability, CellTiter-Glo luminescence, 3 h; series mostly up to 154 µM; activity change, negative = cytotoxicity: at the top concentration
# Outline: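 Compounds tested at 15 concentrations were incubated 3 hr at 37C with wild-type CHO-K1 cells; cellular ATP-based luminescence (CellTiter-Glo) indicated viability.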
row,SMILES,"activity change, negative = cytotoxicity"
1,O=C1CCCCC1C1CCCCC1 (stereo not given),-3.52%
2,CCCCc1ccc2nc(NC(=O)OC)[nH]c2c1,-2.78% [at 70.9 µM]
3,Cc1nc(-c2ccccn2)ncc1C(=O)Nn1cc(C)c2cc(F)ccc21,-6.76%
4,O=C(CC(=O)C(F)(F)F)c1ccccc1,1.65%
5,C[C@]12CCC(=O)C=C1CC[C@@H]1[C@@H]2CC[C@@]2(C)[C@H]1CC[C@]2(O)C(=O)CO,-1.04% [at 70.9 µM]
6,Cc1ccc(C=O)s1,0.618%
7,O=C(O)CN(CCN(CC(=O)O)CC(=O)O)CCN(CC(=O)O)CC(=O)O,0.16% [at 31.6 µM]
8,CN(C)CCOc1ccccc1Cc1ccccc1,-0.453% [at 70.9 µM]
9,OCc1c2ccccc2cc2ccccc12,-1.68%
10,O=Cc1ccc(O)c(O)c1O,0.609% [at 70.9 µM]
11,NC(Cc1ccc(F)cc1)C(=O)O (stereo not given),0.454% [at 14 µM]
12,CC(=O)N(CC(O)CN(C(C)=O)c1c(I)c(C(=O)NCC(O)CO)c(I)c(C(=O)NCC(O)CO)c1I)c1c(I)c(C(=O)NCC(O)CO)c(I)c(C(=O)NCC(O)CO)c1I (stereo not given),-0.132% [at 70.9 µM]
13,O=C1CCN(c2ccccc2)N1,0.655%
14,CC(C)NCC(O)COc1ccc(CCOCC2CC2)cc1 (stereo not given),-2.03% [at 70.9 µM]
15,CC1=C(CC(=O)O)c2cc(F)ccc2/C1=C\c1ccc(S(C)(=O)=O)cc1,1.59% [at 70.9 µM]
16,CC(C)C1=CC2=CC[C@@H]3[C@](C)(CCC[C@@]3(C)C(=O)O)[C@H]2CC1,11.5%
17,O=c1oc2c(O)c(O)cc3c(=O)oc4c(O)c(O)cc1c4c23,0.906% [at 31.6 µM]
18,CC(C)O,-9.25%
19,CCCNC(C)C(=O)Nc1c(C)csc1C(=O)OC (stereo not given),4.99% [at 70.9 µM]
20,CCCN(CCC)C(=O)C(CCC(=O)O)NC(=O)c1ccccc1 (stereo not given),-0.12% [at 70.9 µM]
21,CC1(C)S[C@@H]2[C@H](NC(=O)C(C(=O)O)c3ccccc3)C(=O)N2[C@H]1C(=O)O (stereo not given in full),1.87% [at 70.9 µM]
22,COc1ccc(Nc2ccc(OC)cc2)cc1,-6.18%
23,CC(CNC1CCCCC1)OC(=O)c1ccccc1 (stereo not given),-0.249% [at 70.9 µM]
24,CN1CCN(C2=Nc3ccccc3Oc3ccc(Cl)cc32)CC1,-4.86% [at 70.9 µM]
25,Cc1nnc(SCC2=C(C(=O)O)N3C(=O)[C@@H](NC(=O)Cn4cnnn4)[C@H]3SC2)s1,1.75% [at 70.9 µM]
